Test systems include NCI-H23 lung; NCI-H226 lung; HOP-62 NSCLC; NCI-H460 lung; NCI-H522 lung; A549/ATCC NSCLC; 786-0 renal; COLO 205 colon; DU-145 prostate; K-562 leukemia; MDA-MB-231 breast; RXF 393 renal; SF-268 CNS; SF-295 CNS; SF-539 CNS; UACC-257 melanoma; M14 melanoma; MALME-3M melanoma.
Common to all, as to test: NCI-60 one-dose screen, 48 h (100 = growth as untreated, 0 = no growth, -100 = all killed)
Common to all, as to conditions: 10 µM

About 83,000 compounds went through this panel and 20% of them were active in at least one assay; those are over-represented in the sample as a whole.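 Values shown are percent growth following 48 h exposure of cells in 96-well plates to a single concentration of compound; below 10 was considered active.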 A number with no mark means an inactive call. Calls of active or inactive are those of the source.

With `O=C1CC(=O)N(C(=O)c2nn(-c3ccc(Cl)cc3)cc2O)N1`, the growth with NCI-H23 lung was 39.3%; in the experiment with NCI-H226 lung, 43.1%; in the experiment with HOP-62 NSCLC it was 38.8%; with NCI-H460 lung, 27.4%; in the experiment on NCI-H522 lung it was 5.35% (active); in the experiment with A549/ATCC NSCLC, 44.5%. Besides, the growth with 786-0 renal was 50.7%; in the experiment on COLO 205 colon, -13.4% (active); in the experiment on DU-145 prostate, 46.9%; in the experiment with K-562 leukemia, 5.55% (active); with MDA-MB-231 breast it was 62.3%; in the experiment on RXF 393 renal, 53.3%. In addition, the growth was 43.3% with SF-268 CNS; -7.1% (active) in the experiment with SF-295 CNS; 39.7% in the experiment with SF-539 CNS; 66.1% with UACC-257 melanoma; 47.5% with M14 melanoma.

In the case of `Nc1nc(-c2ccc(Cl)cc2)cc(-c2cc3ccccc3oc2=O)n1`, the growth in the experiment with NCI-H23 lung is 92.5%; in the experiment on NCI-H226 lung, 88.9%; in the experiment on HOP-62 NSCLC, 84.7%; in the experiment on NCI-H460 lung it was 101%; in the experiment with A549/ATCC NSCLC, 103%; in the experiment on 786-0 renal it was 95.7%. In addition, the growth was 100% with COLO 205 colon; 106% in the experiment with DU-145 prostate; 114% in the experiment on K-562 leukemia; 80% in the experiment on MALME-3M melanoma; 93.9% with MDA-MB-231 breast; 112% in the experiment with RXF 393 renal. Besides, the growth in the experiment on SF-268 CNS was 104%; in the experiment with SF-295 CNS, 89.1%; with SF-539 CNS it was 117%; with UACC-257 melanoma it was 132%; in the experiment on M14 melanoma, 95.3%.

For `CCN(CC)c1ccc(/C=C2\SC(=O)C(Nc3nnc(-c4cccnc4SCc4ccccc4)o3)C2=O)cc1` (stereo unspecified), the growth in the experiment on NCI-H23 lung is 21.7%; in the experiment with NCI-H226 lung, 20.1%; in the experiment with HOP-62 NSCLC it was 30.5%; in the experiment on NCI-H460 lung, 3.5% (active); in the experiment on NCI-H522 lung, -17.6% (active); in the experiment with A549/ATCC NSCLC, 12.2%. Further, the growth with DU-145 prostate is 28.9%; in the experiment with K-562 leukemia, 14.5%; in the experiment on MALME-3M melanoma, 57.9%; with MDA-MB-231 breast, 39.4%; with RXF 393 renal, -13.2% (active); in the experiment with SF-268 CNS, 57.3%. The growth was 12.2% in the experiment with SF-295 CNS, 13.8% in the experiment with SF-539 CNS, 56.9% in the experiment on UACC-257 melanoma and -11.6% (active) with M14 melanoma.

`CCOC(=O)/C(=C(\C)N)C1CC(=O)NC1=O` (stereo unspecified): the growth in the experiment with NCI-H23 lung is 96.3%; in the experiment on NCI-H226 lung it was 97.3%; with HOP-62 NSCLC, 107%; with NCI-H460 lung, 101%; in the experiment with NCI-H522 lung it was 102%; with A549/ATCC NSCLC it was 101%. Besides, the growth is 101% in the experiment with 786-0 renal; 109% in the experiment with COLO 205 colon; 83.6% with K-562 leukemia; 111% in the experiment with MALME-3M melanoma; 112% in the experiment on MDA-MB-231 breast; 102% with RXF 393 renal. The growth with SF-268 CNS was 108%; in the experiment with SF-295 CNS it was 101%; in the experiment with SF-539 CNS, 105%; with UACC-257 melanoma it was 101%; with M14 melanoma, 97.2%.

`O=c1c(Br)ccc(Br)cc1Br`: the growth is -51.8% (active) in the experiment with NCI-H23 lung; 97.5% in the experiment on NCI-H226 lung; 15.2% in the experiment with HOP-62 NSCLC; 36.1% with NCI-H460 lung; -29.3% (active) in the experiment with 786-0 renal; -70.6% (active) in the experiment with COLO 205 colon. The growth was -72.3% (active) in the experiment on DU-145 prostate; -11.6% (active) in the experiment with K-562 leukemia; -3.63% (active) in the experiment with MDA-MB-231 breast; -89.5% (active) in the experiment on RXF 393 renal; 14.3% with SF-268 CNS; 46.7% in the experiment on SF-295 CNS. Also, the growth is 15% in the experiment with SF-539 CNS and -70.2% (active) in the experiment with M14 melanoma.

Consider `O=C(CNc1nnc(-c2cccnc2SCc2ccccc2)s1)Nc1nc(Cl)cc(Cl)n1`, for which the growth in the experiment on NCI-H23 lung is 112%; in the experiment on NCI-H226 lung it was 107%; in the experiment on HOP-62 NSCLC, 95.4%; in the experiment on NCI-H460 lung it was 123%; with NCI-H522 lung, 102%; with A549/ATCC NSCLC, 120%. The growth in the experiment on DU-145 prostate is 100%; with K-562 leukemia it was 109%; with MALME-3M melanoma, 98.8%; with MDA-MB-231 breast, 104%; in the experiment on RXF 393 renal, 124%; in the experiment with SF-268 CNS, 91.5%. Further, the growth is 103% with SF-295 CNS, 110% with SF-539 CNS, 157% in the experiment on UACC-257 melanoma and 106% in the experiment with M14 melanoma.

Turning to `O=C1/C=C/[C@@H](O)[C@@H]2C[C@@H](O)C[C@H]2/C=C/CCC[C@H](CCc2ccc(C(F)(F)F)cc2)O1`, the growth is -10.5% (active) with NCI-H23 lung; 0.477% (active) in the experiment with NCI-H226 lung; -4.15% (active) in the experiment with HOP-62 NSCLC; 9.42% (active) in the experiment with NCI-H460 lung; -58.5% (active) with NCI-H522 lung; 8.38% (active) in the experiment on A549/ATCC NSCLC. In addition, the growth was 19.5% in the experiment on DU-145 prostate; 11.7% in the experiment on K-562 leukemia; -13.9% (active) in the experiment with MALME-3M melanoma; -84% (active) with MDA-MB-231 breast; -31.6% (active) with RXF 393 renal; 4.75% (active) with SF-268 CNS. For the same compound, the growth was 11.4% with SF-295 CNS, 25.2% with SF-539 CNS, 10.5% in the experiment on UACC-257 melanoma and 7.65% (active) in the experiment on M14 melanoma.

For the compound `COc1cc(-c2ccc(N=Nc3ccc4c(S(=O)(=O)O)ccc(N)c4c3O)c(OC)c2)ccc1N=Nc1ccc2c(S(=O)(=O)O)ccc(N)c2c1O`, the growth in the experiment on NCI-H23 lung was 101%; with NCI-H226 lung, 102%; in the experiment on HOP-62 NSCLC it was 85.9%; in the experiment with NCI-H460 lung, 108%; in the experiment on NCI-H522 lung it was 105%; in the experiment on A549/ATCC NSCLC, 106%. The growth is 120% with 786-0 renal; 95.7% in the experiment on COLO 205 colon; 122% in the experiment on DU-145 prostate; 121% with K-562 leukemia; 106% in the experiment on MDA-MB-231 breast; 93.3% with RXF 393 renal. The growth was 102% in the experiment on SF-268 CNS, 102% in the experiment with SF-539 CNS, 109% in the experiment with UACC-257 melanoma and 107% in the experiment with M14 melanoma.

Take `Cc1ccc(C)c(COc2cc(NC(=O)c3ccc4c(c3)OCO4)ccc2N(C)S(C)(=O)=O)c1`: the growth in the experiment with NCI-H23 lung was 9.96% (active); with NCI-H226 lung, 37%; with HOP-62 NSCLC it was 16.1%; with NCI-H460 lung it was -9.36% (active); in the experiment on NCI-H522 lung it was -15.9% (active); in the experiment on A549/ATCC NSCLC it was 21.9%. The growth in the experiment with 786-0 renal was 6.5% (active); with COLO 205 colon, -68.3% (active); in the experiment with DU-145 prostate it was -40.5% (active); in the experiment with K-562 leukemia, 13.3%; with MDA-MB-231 breast it was -10.8% (active); with RXF 393 renal it was -1.01% (active). For the same compound, the growth in the experiment on SF-268 CNS was 20.8%; in the experiment with SF-295 CNS, -4.18% (active); in the experiment with SF-539 CNS, -7.46% (active); with UACC-257 melanoma it was 66.6%; in the experiment on M14 melanoma, -34.2% (active).
